# Data as given in PubChem BioAssay (NCATS).
# Values joined by “and” are separate entries in the source; they are usually repeats but may differ in a detail not shown here. Equal values may be shown once. Inconclusive results are not listed. Where a call stands in place of a potency, no number is given. Active and inactive are the calls of the source. Unless noted, calls come from the whole dose curve; as a rule, active = well fitted curve in the direction sought with a large enough effect; inconclusive = small, poorly fitted or top-dose-only effect, or another doubt; inactive = no such curve, though single readings can be large; an effect the other way counts as inactive or inconclusive.
# What was measured:
# [1] = qHTS assay for small molecule antagonists of retinoid X receptor alpha signaling (AID 588546; active = well fitted inhibition curve with a large enough effect in the signal ratio, with a control signal flat, not every such curve was filed as active; the % refers to the signal ratio;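 note: cells stimulated with 9-cis-retinoic acid as agonist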); details: HEK293T RXRa-UAS-bla, beta-lactamase ratio, antagonist mode; measured here: W530 green channel, cytotoxicity proxy
# Outline: (§1)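 Beta-lactamase reporter inhibition, read as CCF4 fluorescence ratio (ex 405, em 460/530 nm) after 2 h at RT. HEK293T UAS-bla cells, 2500/well, were stimulated with 9-cis-RA at 500 or 100 nM final alongside test compound for 18 h at 37 C.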
# [2] = biological target: Retinoic acid receptor RXR-alpha (Homo sapiens) (UniProt P19793); assay: as above; details: HEK293T RXRa-UAS-bla, beta-lactamase ratio, antagonist mode
# Outline: as §1
# [3] = biological target: Thyroid hormone receptor beta (Homo sapiens) (UniProt P10828); assay: qHTS assay for small molecule antagonists of thyroid hormone receptor beta signaling (AID 588547; active = well fitted inhibition curve with a large enough effect in the signal ratio, with a control signal flat, not every such curve was filed as active; the % refers to the signal ratio;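 note: cells stimulated with 0.4 nM T3 agonist during compound exposure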); details: TR-UAS-bla HEK293, beta-lactamase ratio, antagonist mode, 18 h
# Outline: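 Inhibition of T3-driven (0.4nM final) beta-lactamase reporter activity was measured over 0.59 nM to 92 uM compound after 18 h at 37 C. The cells were GripTite HEK293 TR-UAS-bla in charcoal/dextran-stripped serum, with CCF4 ratio read-out and IC50 from Hill fits.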
# [4] = biological target: Voltage-gated inwardly rectifying potassium channel KCNH2 (Homo sapiens) (UniProt Q12809); assay: qHTS Assay for Small Molecule Inhibitors of the Human hERG Channel Activity (AID 588834);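 note: top concentration of the series differs between compounds; lower thallium flux fluorescence means stronger hERG block; nearly all actives have a fitted effect of over 50% in size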
# Outline: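 hERG block measured as reduced thallium-dye (FluxOR) fluorescence after stimulation buffer addition, read over 2 min. Cells were hERG-BacMam-transduced U2OS exposed to compound ~10 min […]; concentration-response fitted with Hill equation for AC50.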
# [5] = biological target: Luciferin 4-monooxygenase (Photinus pyralis) (UniProt P08659); assay: Biochemical firefly luciferase enzyme assay for NPC (AID 624030);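 note: purified P. pyralis luciferase at 10 nM with luciferin and ATP substrate; nearly all actives have a fitted effect of over 70% in size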
# Outline: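 Direct inhibition of firefly luciferase enzyme (10 nM final, 50 mM Tris Acetate) assessed by luminescence within 5 minutes. Percent activity scaled between DMSO and PTC124 positive control, with concentration-effect curves classified by fit quality and response.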
# [6] = qHTS assay for small molecule activators of the p53 signaling pathway (AID 651743; active = well fitted activation curve with a large enough effect in the signal ratio, not every such curve was filed as active; the % refers to the signal ratio); details: HCT-116 p53RE-bla, beta-lactamase FRET ratio, 16 h; activation: stronger effect = higher value
# Outline: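 A beta-lactamase reporter under p53 response element control, stably carried by HCT-116 cells, reported pathway activation. Test compounds were applied for 16 hours at 37 C, and fluorescence was measured 2 hours after adding the B/G FRET substrate.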
# [7] = qHTS assay for small molecule activators of the nuclear factor-kappa B (NF-kB) signaling pathway (AID 651749; active = well fitted activation curve with a large enough effect in the signal ratio; the % refers to the signal ratio); details: NF-kB-bla ME-180 cells, beta-lactamase FRET ratio, 16 h; activation: stronger effect = higher value
# Outline: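 FRET-based beta-lactamase detection in ME-180 cells reports NF-kB response-element-driven transcription following overnight (16 hr) compound treatment.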
# [8] = biological target: Peroxisome proliferator-activated receptor alpha (Homo sapiens) (UniProt Q07869); assay: qHTS assay for small molecule agonists of the peroxisome proliferator-activated receptor alpha (PPARalpha) signaling pathway (AID 651778); details: PathHunter PPARalpha complementation, chemiluminescence, 6 h; stronger effect = higher value
# Outline: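 Chemiluminescence from complemented enzyme reported PPARalpha activation in cells after 6 hr of compound treatment at 37 C. The detection reagent was incubated for 60 min at room temperature, and compounds were scored as agonists.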
# [9] = biological target: Nuclear receptor ROR-gamma (Homo sapiens) (UniProt P51449); assay: qHTS assay for small molecule antagonists of the retinoid-related orphan receptor gamma (ROR-gamma) signaling pathway (AID 651802);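 note: CHO cells with doxycycline-induced ROR-gamma expression; luciferase reporter luminescence driven by ROR response element; nearly all actives have a fitted effect of over 60% in size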
# Outline: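 Doxycycline-induced reporter activity in engineered CHO cells (TET-inducible ROR, RORE-LUC) was measured by luminescence after 16hr compound exposure at 37C.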
# [10] = qHTS assay for small molecule agonists of the antioxidant response element (ARE) signaling pathway measured by Nrf2-dependant transcriptional activity (AID 720636; active = well fitted curve in the direction sought with a large enough effect in the repeat runs; an effect the other way counts as inactive or inconclusive)
# Outline: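 Quantitative HTS format in HepG2 cells stably expressing an ARE-luciferase reporter; 16 hr compound treatment at 37 C, luciferase signal detected with ONE-Glo.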
# [11] = qHTS assay for small molecule antagonists of the retinoid-related orphan receptor gamma (ROR-gamma) signaling pathway - cell viability counter screen (AID 720652; active = well fitted curve in the direction sought with a large enough effect in the repeat runs; an effect the other way counts as inactive or inconclusive;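 note: CHO reporter cells with doxycycline-induced ROR-gamma expression; compound exposure lasted 16 hr before ATP read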)
# Outline: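 ATP-based viability readout in the ROR-gamma reporter CHO cells after 16 hr compound exposure under doxycycline induction.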
# [12] = qHTS assay for small molecule agonists of the antioxidant response element (ARE) signaling pathway measured by Nrf2-dependant transcriptional activity - cell viability counter screen (AID 720653; active = well fitted curve in the direction sought with a large enough effect in the repeat runs; an effect the other way counts as inactive or inconclusive); details: ARE-bla HepG2 viability, CellTiter-Glo ATP luminescence, 16 h; max response: stronger effect = lower value
# Outline: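 Cytotoxicity counter screen: intracellular ATP quantified by CellTiter-Glo luminescence in the same ARE-bla HepG2 plates, after 16 h compound exposure and a 2 h beta-lactamase substrate step.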
# [13] = qHTS Assay for Identifying Gametocytocidal Compounds (AID 743244);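 note: actives lower the fluorescent signal which means gametocytes are killed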; details: P. falciparum 3D7 stage III-V gametocytes, alamarBlue, 72 h; max response: stronger effect = lower value
# Outline: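 Compounds are pinned into medium, gametocytes (stage III–V, 3D7, 20,000 cells/well) added, and plates held 72 h at 37 °C in 5% CO2. AlamarBlue follows for 24 h before fluorescence reading.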
# [14] = qHTS assay for cell viability of HEK293 cells (AID 743288); details: ATP luminescence (CellTiter-Glo), 18 h; max response: stronger effect = lower value; note: nearly all actives have a fitted effect of over 50% in size
# Outline: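 Readout is luciferase-coupled ATP content (CellTiter-Glo luminescence, 30 min room temperature) as a measure of metabolically competent cells. Parental HEK293 cells were plated 5 h or more before compound addition, then treated 18 h at 37 C.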
# [15] = qHTS assay for cell viability of the p53RE-bla HCT-116 cell line (AID 743292); note: nearly all actives have a fitted effect of over 55% in size
# Outline: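 Viability of compound-treated p53RE-bla HCT-116 cells is taken from ATP-dependent luciferase luminescence. Treatment lasts 16 h at 37 C after a 5 h settling period; detection follows 30 min at room temperature.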
# [16] = P-glycoprotein substrates identified in KB-8-5-11 adenocarcinoma cell line, qHTS therapeutic library screen (AID 1346987); note: nearly all actives have a fitted effect of over 65% in size
# Outline: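 Human cervical adenocarcinoma KB-8-5-11 cells, selected in colchicine to over-express P-gp and assayed without it, were exposed for 72 h to titrated compounds. An ATP-based luminescent viability signal gave AC50.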
# [17] = biological target: Cytochrome P450 2D6 (Homo sapiens) (UniProt P10635); assay: Cytochrome P450 family 2 subfamily D member 6 (CYP2D6) small molecule antagonists: luciferase biochemical (cell-free) qHTS assay (AID 1645840; active = well fitted curve in the direction sought with a large enough effect in the repeat runs; an effect the other way counts as inactive or inconclusive; note: nearly all actives have a fitted effect of over 55% in size)
# Outline: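 P450-Glo CYP2D6 system: proluciferin substrate converted by enzyme to luciferin, read by luminescence proportional to activity. Enzyme-substrate mix with compound 10 min at room temperature, then NADPH regeneration 1 h before detection reagent.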
# [18] = biological target: Cytochrome P450 2C9 (Homo sapiens) (UniProt P11712); assay: Cytochrome P450 family 2 subfamily C member 9 (CYP2C9) small molecule antagonists: luciferase biochemical (cell-free) qHTS assay (AID 1645842; active = well fitted curve in the direction sought with a large enough effect in the repeat runs; an effect the other way counts as inactive or inconclusive; note: nearly all actives have a fitted effect of over 55% in size)
# Outline: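 P450-Glo CYP2C9 system: proluciferin substrate with enzyme in mix containing 0.4% BSA, 10 min at room temperature, then NADPH regeneration solution added and incubated 1 h at 37C. Detection reagent stopped reaction; luminescence read after 20 min as RLU.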
# KB-3-1 = assay: Cytotoxic Profiling of Annotated Libraries Using Quantitative High-Throughput Screening (AID 1296008); details: Five cell lines viability, CellTiter-Glo ATP luminescence, 48-72 h; max response: stronger effect = lower value; note: nearly all actives have a fitted effect of over 60% in size
# Outline: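 Cytotoxicity was measured as CellTiter-Glo ATP luminescence, read after 10 min at room temperature. Compound treatment of the cells lasted 48 or 72 hr at 37 degrees Celsius in a qHTS format.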
# [19] = Drug repurposing screens with cells derived from glioblastoma tumor samples (AID 1345199); details: GBM patient neurospheres viability, ATP luminescence, 48 h; Potency: tumour line A; series mostly up to 45.9 µM; note: nearly all actives have a fitted effect of over 40% in size
# Outline: (§2)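 Primary testing used CD133+ neurospheres from four GBM patients, seven concentrations, 48 h exposure and ATP-based viability; confirmation added three slower-growing patient lines.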
# astro = assay: as above; details: viability, ATP luminescence, 48 h; series mostly up to 45.9 µM
# Outline: as §2
# [20] = biological target: Nuclear receptor subfamily 1 group I member 2 (Rattus norvegicus) (UniProt Q9R1A7); assay: qHTS assay for small molecule activators of the rat pregnane X receptor (rPXR) signaling pathway (AID 651751; call rule not given here); details: rPXR reporter cells, luciferase (One-Glo), 24 h
# [21] = qHTS assay for small molecule activators of the human pregnane X receptor (PXR) signaling pathway (AID 720659; call rule not given here)
# Sequence of Retinoic acid receptor RXR-alpha (Homo sapiens) (P19793 whole entry, looked up): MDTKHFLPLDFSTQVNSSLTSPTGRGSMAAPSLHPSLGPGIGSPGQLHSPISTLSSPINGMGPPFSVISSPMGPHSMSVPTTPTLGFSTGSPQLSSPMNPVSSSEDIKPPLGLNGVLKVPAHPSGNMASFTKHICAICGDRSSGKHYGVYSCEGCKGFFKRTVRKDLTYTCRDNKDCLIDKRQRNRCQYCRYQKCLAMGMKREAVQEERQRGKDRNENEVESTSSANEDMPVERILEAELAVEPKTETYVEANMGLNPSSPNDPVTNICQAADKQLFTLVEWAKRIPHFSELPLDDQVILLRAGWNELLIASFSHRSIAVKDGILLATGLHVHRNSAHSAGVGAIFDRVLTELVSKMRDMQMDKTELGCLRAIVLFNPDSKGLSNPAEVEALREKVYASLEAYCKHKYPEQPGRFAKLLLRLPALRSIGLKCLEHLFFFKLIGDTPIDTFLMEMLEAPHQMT
# Sequence of Nuclear receptor subfamily 1 group I member 2 (Rattus norvegicus) (Q9R1A7 whole entry, looked up): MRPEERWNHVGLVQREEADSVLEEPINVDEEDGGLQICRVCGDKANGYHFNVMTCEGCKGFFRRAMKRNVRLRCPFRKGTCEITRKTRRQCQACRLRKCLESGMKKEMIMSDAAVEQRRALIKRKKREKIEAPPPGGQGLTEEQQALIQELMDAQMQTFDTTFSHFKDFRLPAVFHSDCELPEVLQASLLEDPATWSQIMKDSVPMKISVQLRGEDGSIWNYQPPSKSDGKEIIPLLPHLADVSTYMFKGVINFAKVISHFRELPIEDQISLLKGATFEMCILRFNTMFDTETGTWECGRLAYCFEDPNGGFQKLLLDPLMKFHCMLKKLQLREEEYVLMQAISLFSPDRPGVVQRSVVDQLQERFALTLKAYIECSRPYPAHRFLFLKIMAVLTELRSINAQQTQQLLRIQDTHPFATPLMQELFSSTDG
# Sequence of Thyroid hormone receptor beta (Homo sapiens) (P10828 whole entry, looked up): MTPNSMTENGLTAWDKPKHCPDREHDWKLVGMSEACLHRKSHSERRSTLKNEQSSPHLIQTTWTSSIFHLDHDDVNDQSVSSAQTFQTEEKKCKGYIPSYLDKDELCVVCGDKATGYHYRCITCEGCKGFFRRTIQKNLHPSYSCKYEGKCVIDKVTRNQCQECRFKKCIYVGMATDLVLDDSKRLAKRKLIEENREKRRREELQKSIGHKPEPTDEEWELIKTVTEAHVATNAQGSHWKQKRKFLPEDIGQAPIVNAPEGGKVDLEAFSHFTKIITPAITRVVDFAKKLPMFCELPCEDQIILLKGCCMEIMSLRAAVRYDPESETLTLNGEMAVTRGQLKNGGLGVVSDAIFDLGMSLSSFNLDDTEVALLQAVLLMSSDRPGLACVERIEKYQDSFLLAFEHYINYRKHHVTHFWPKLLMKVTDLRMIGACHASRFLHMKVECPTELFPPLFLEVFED
# Sequence of Peroxisome proliferator-activated receptor alpha (Homo sapiens) (Q07869 whole entry, looked up): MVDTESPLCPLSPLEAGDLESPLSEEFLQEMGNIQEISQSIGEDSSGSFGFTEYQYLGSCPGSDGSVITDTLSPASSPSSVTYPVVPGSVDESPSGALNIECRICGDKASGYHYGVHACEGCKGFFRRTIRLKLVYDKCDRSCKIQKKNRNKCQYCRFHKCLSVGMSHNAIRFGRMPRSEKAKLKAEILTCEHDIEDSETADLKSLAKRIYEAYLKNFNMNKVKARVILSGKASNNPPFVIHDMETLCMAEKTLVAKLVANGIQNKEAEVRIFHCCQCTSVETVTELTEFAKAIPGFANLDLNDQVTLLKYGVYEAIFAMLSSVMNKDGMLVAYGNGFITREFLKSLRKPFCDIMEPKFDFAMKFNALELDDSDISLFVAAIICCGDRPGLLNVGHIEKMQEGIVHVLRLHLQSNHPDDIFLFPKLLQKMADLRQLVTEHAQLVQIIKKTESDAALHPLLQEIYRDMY
# Sequence of Luciferin 4-monooxygenase (Photinus pyralis) (P08659 whole entry, looked up): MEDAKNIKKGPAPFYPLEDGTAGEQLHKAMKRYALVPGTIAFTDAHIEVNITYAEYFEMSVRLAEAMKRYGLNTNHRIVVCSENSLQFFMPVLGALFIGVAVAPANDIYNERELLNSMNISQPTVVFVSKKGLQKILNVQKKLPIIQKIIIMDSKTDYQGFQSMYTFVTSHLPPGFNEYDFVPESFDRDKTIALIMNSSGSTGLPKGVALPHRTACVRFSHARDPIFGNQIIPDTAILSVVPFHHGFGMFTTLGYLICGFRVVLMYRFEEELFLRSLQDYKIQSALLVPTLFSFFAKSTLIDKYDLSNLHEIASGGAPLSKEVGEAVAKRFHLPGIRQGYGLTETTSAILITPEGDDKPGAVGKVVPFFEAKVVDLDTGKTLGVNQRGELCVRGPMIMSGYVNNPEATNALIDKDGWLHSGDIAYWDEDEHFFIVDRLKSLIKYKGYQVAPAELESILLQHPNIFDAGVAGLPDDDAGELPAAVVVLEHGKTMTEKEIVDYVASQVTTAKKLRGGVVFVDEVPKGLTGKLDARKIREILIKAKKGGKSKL
# Sequence of Cytochrome P450 2C9 (Homo sapiens) (P11712 whole entry, looked up): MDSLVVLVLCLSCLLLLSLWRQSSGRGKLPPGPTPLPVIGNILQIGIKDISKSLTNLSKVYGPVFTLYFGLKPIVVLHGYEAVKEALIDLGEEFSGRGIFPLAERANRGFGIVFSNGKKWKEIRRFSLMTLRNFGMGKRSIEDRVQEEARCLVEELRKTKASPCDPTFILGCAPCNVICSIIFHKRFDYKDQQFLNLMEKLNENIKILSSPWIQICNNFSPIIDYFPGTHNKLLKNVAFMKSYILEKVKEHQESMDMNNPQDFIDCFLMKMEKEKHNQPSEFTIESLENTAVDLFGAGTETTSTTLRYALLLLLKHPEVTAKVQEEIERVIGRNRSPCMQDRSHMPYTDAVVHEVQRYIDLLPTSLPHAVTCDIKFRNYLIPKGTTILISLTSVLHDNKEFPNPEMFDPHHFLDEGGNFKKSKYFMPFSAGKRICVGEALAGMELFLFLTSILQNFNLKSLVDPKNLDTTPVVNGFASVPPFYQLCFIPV
# Sequence of Voltage-gated inwardly rectifying potassium channel KCNH2 (Homo sapiens) (Q12809 whole entry, looked up): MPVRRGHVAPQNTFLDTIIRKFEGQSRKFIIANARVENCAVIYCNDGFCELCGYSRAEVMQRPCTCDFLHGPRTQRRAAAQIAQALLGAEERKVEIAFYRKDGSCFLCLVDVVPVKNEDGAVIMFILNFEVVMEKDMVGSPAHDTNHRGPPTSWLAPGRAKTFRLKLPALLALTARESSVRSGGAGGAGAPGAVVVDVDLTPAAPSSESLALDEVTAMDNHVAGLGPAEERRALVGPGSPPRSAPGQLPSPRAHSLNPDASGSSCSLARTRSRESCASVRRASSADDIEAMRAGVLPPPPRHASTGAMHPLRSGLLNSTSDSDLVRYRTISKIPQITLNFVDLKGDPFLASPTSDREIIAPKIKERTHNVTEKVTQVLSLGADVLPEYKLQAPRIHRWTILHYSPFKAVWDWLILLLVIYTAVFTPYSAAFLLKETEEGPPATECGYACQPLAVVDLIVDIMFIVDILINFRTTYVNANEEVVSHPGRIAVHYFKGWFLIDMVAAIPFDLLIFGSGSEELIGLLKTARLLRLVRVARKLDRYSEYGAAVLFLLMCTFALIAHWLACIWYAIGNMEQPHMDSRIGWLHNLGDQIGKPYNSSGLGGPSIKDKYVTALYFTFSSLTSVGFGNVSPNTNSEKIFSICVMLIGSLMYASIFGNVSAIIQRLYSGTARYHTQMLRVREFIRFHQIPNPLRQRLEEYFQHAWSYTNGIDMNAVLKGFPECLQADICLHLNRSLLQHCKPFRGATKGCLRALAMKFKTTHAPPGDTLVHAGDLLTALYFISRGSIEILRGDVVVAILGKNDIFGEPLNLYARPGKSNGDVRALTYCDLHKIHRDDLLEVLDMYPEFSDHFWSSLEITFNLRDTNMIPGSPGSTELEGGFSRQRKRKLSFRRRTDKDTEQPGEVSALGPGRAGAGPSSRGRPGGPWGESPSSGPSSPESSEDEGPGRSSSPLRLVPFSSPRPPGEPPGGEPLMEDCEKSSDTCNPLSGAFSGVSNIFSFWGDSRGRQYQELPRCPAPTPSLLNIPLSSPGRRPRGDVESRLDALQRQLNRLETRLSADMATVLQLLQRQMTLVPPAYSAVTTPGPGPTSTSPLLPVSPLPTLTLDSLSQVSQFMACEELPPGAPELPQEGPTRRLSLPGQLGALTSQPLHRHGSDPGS
# Sequence of Nuclear receptor ROR-gamma (Homo sapiens) (P51449 whole entry, looked up): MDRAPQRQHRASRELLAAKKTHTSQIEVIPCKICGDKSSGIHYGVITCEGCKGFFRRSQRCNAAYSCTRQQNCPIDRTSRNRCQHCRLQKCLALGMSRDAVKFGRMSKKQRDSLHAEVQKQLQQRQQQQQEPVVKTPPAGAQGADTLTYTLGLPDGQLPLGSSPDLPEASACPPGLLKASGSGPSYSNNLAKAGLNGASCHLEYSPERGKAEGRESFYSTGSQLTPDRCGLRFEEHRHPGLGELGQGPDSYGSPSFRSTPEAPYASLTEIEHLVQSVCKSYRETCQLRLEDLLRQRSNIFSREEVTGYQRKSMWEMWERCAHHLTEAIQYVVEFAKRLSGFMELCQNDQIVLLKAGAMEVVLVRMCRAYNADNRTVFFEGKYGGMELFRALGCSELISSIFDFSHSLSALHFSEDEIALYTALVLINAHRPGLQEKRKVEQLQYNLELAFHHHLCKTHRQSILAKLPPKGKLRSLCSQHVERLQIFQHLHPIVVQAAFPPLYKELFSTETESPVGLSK
smiles,measurement,setting,value
CCOc1cc(C=O)ccc1O,max response,[1],0.367% and -12.6%
same,max response,[2],1.38% (inactive) and 4.11% (inactive)
same,activity change % (negative = inhibition),[3],6.05% (inactive) and -14.6% (inactive)
same,Potency,[4],inactive
same,Potency,[5],inactive
same,activation,[6],-1.8% (inactive)
same,activation,[7],-0.0137% (inactive) and -0.605% (inactive)
same,max response,[8],-3.28% (inactive) and -2.59% (inactive)
same,Potency,[9],inactive
same,Potency,[10],inactive
same,outcome,[11],inactive
same,max response,[12],-16.9% (inactive) and 0.643% (inactive)
same,max response,[13],-3.19% (inactive)
same,max response,[14],-8.41% (inactive) and -7.59% (inactive)
same,outcome,[15],inactive
same,Potency,[16],inactive
same,Potency,[17],inactive
same,Potency,[18],inactive
same,max response,KB-3-1,-13% (inactive)
same,Potency,[19],inactive
same,Potency,astro,inactive
same,max response,[20],-3.58% (inactive) and -0.453% (inactive)
same,outcome,[21],inactive
